Data reported in ChEMBL document CHEMBL3988442, “University of Dundee, Small-Polar-MMV Screening Library” (2021).
The whole screen tested about 69,000 compounds, of which about 420 (0.61%) showed an effect of 50% or more. Only a selection was taken, and strong results are over-represented in it overall.

These compounds were tested against T1, Histidine--tRNA ligase (Leishmania infantum) (UniProt A4I591) (assay: Leishmania infantum Histidine tRNA synthetase (LdHisRS)). Settings: 30 µM.
T1 sequence (whole entry): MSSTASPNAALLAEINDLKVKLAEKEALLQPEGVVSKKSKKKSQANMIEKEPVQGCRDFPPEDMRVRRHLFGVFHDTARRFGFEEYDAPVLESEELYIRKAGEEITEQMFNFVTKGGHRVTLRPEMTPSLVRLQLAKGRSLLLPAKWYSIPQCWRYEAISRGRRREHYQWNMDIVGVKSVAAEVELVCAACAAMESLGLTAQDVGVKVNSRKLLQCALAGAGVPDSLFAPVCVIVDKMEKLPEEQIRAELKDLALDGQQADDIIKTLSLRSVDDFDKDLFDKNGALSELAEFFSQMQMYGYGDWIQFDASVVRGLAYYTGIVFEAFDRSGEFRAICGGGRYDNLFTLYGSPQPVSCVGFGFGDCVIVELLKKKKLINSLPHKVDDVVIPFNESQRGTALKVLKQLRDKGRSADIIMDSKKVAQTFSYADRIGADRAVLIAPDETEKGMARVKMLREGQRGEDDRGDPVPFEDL
Assay type: functional
Parameters: scale not given: in the data most compounds retested in dose-response had high values

SMILES	Percent Effect [%]
COc1ccc2c(c1)c(C(=O)Nc1n[nH]c(C(C)C)n1)cn2C(C)C	22.9
Clc1cc(CN2CCCN3CCCC3C2)c2ncccc2c1 (stereo not given)	62.9
CNc1ncccc1CN1CCN2CCN(C)CC2C1 (stereo not given)	6.33
COc1ccc(CCN)cc1-c1ccc(C(N)=O)cc1	71.8
O=C1[C@@H]2CCN(C3CCC3)C[C@@H]2OCCN1Cc1ccncc1	17.2
COc1ccc(CCN)cc1-c1ccc(S(C)(=O)=O)cc1	23.9
O=C1[C@H]2CN(Cc3ccccn3)C[C@H]2CN1c1ccsc1	6.42
CNCCc1nc2cc(F)ccc2[nH]1	55.3
O=C1[C@H]2CN(CC3CC3)C[C@H]2CN1c1ccsc1	3.01
CCNCCc1nc2cc(F)ccc2[nH]1	25.8
Cc1cccc2cc(CN3CCCN4CCC[C@H]4C3)c(=O)[nH]c12	17.5
CNC(=O)[C@H]1C[C@@H]2CN(c3cc(OC)ncn3)C[C@@H]2N1C(C)C	-7.02
COc1ccc2c(c1)c(C(=O)Nc1nnn[nH]1)cn2C	18.8
c1cc(COC[C@]23COC[C@H]2CN(Cc2ccsc2)C3)ccn1	10.1
CN1C(Cn2cccn2)C[C@@H]2CN(Cc3cccnc3)CC[C@@H]21 (stereo not given in full)	13.7
Cc1noc(C)c1CN1CC[C@H]2OCC[C@@]2(C(=O)N2CCCO2)C1	17.6
c1cnc(N2CCO[C@H]3CN(CC4CCOCC4)C[C@H]32)nc1	11.7
COc1ccc2c(c1)c(C(=O)Nc1nnn[nH]1)cn2C(C)C	52.1
COc1ccc(CCN)cc1-c1ccc(O)cc1	-4.22
CNCCc1nc2cc(Cl)ccc2[nH]1	14.6
